“And” between values parts separate entries of the source, which are not always exact repeats. Equal values may be shown once. Records with an inconclusive call do not appear. More than one record can exist for a structure, and the calls need not agree. The source made the active and inactive calls. Calls follow the shape of the dose curve; as a rule, active = well fitted curve in the direction sought with a large enough effect in the repeat runs; inconclusive = weak or mixed curves; inactive = no such curve, though single readings can be large; an effect the other way counts as inactive or inconclusive.

The nature of test [1]: qHTS RealTime-Glo MT Cell Viability Assay in HEK293 cells - 40 hour (AID 1224874). Also: nearly all actives have a fitted effect of over 50% in size. The following applies: RealTime-Glo luminescence; max response: stronger effect = lower value. The method in brief: (§1)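 qHTS format; HEK293 cells with NanoLuc/prosubstrate reagent, 37 C/5% CO2 for 5 h pre-dosing; compounds 23 nL in DMSO; luminescence at each time point reflects viable cells.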
A general note: In qHTS, concentration-response curves come from the screen itself.

A short description of test [2]: A CellTox Green Cytotoxicity Assay to monitor cytotoxicity in HEK293 cells - 24 hour (AID 1224875). Also: series mostly up to about 77 µM; nearly all actives have a fitted effect of over 45% in size. The method in brief:
(§2)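 Each value comes from one timepoint of a single continuous run in which HEK293 cells with CellTox Green were exposed to compound for up to 40 h at 37 C, dye fluorescence rising with cell death.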

The nature of test [3]: A CellTox Green Cytotoxicity Assay to monitor cytotoxicity in HepG2 cells - 16 hour (AID 1224876). Also: nearly all actives have a fitted effect of over 45% in size. The method in brief:
(§3)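 Continuous culture of HepG2 cells with a membrane-impermeant DNA dye; rising fluorescence marks dead cells. Compound exposure lasted up to 40 h at 37 C, with reads every 8 h from 0 h.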

Test [4] is described as follows: qHTS RealTime-Glo MT Cell Viability Assay in HepG2 cells - 32 hour (AID 1224877). Also: nearly all actives have a fitted effect of over 55% in size. In outline:
(§4)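 Cell number in HepG2 cultures estimated from NanoLuc luminescence generated by metabolic reduction of a prosubstrate by living cells. The homogeneous, nonlytic format allowed repeated reads at 0, 8, 16, 24, 32 and 40 h of compound exposure.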

Test [5] in a line: A CellTox Green Cytotoxicity Assay to monitor cytotoxicity in HepG2 cells - 24 hour (AID 1224878). Also: nearly all actives have a fitted effect of over 45% in size. In outline:
as §3

The nature of test [6]: A CellTox Green Cytotoxicity Assay to monitor cytotoxicity in HepG2 cells - 40 hour (AID 1224879). Also: nearly all actives have a fitted effect of over 40% in size. Also: potency is read from the fitted curve at half-maximal effect. In outline: as §3
Test [7] is described as follows: qHTS RealTime-Glo MT Cell Viability Assay in HEK293 cells - 0 hour (AID 1224880). Also: top concentration of the series differs between compounds; nearly all actives have a fitted effect of over 45% in size. The method in brief: as §1
Test [8] is described as follows: A CellTox Green Cytotoxicity Assay to monitor cytotoxicity in HEK293 cells - 32 hour (AID 1224881). Also: nearly all actives have a fitted effect of over 40% in size. The method in brief: as §2
Test [9] can be described thus: A CellTox Green Cytotoxicity Assay to monitor cytotoxicity in HepG2 cells - 0 hour (AID 1224882). Also: nearly all actives have a fitted effect of over 35% in size. The method in brief:
as §3

A short description of test [10]: A CellTox Green Cytotoxicity Assay to monitor cytotoxicity in HepG2 cells - 32 hour (AID 1224883). Also: nearly all actives have a fitted effect of over 50% in size. In outline: as §3
Test [11] in a line: A CellTox Green Cytotoxicity Assay to monitor cytotoxicity in HEK293 cells - 8 hour (AID 1224884). Also: nearly all actives have a fitted effect of over 35% in size. In outline: as §2
Test [12] can be described thus: qHTS RealTime-Glo MT Cell Viability Assay in HepG2 cells - 16 hour (AID 1224885). Also: nearly all actives have a fitted effect of over 50% in size. The method in brief:
as §4

The nature of test [13]: qHTS RealTime-Glo MT Cell Viability Assay in HEK293 cells - 24 hour (AID 1224886). Also: top concentration of the series differs between compounds; nearly all actives have a fitted effect of over 50% in size. In outline: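 Homogeneous bioluminescent viability format in HEK293 cells (600 cells/well). Following 5 h at 37 C/5% CO2, 23 nL compound was pintooled; the signal was measured repeatedly during 40 h incubation.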
A short description of test [14]: qHTS RealTime-Glo MT Cell Viability Assay in HEK293 cells - 8 hour (AID 1224887). In outline: as §1
The nature of test [15]: A CellTox Green Cytotoxicity Assay to monitor cytotoxicity in HEK293 cells - 16 hour (AID 1224888). Also: nearly all actives have a fitted effect of over 35% in size. In outline: as §2
The nature of test [16]: qHTS RealTime-Glo MT Cell Viability Assay in HepG2 cells - 0 hour (AID 1224889). Also: nearly all actives have a fitted effect of over 50% in size. In outline: as §4
A short description of test [17]: A CellTox Green Cytotoxicity Assay to monitor cytotoxicity in HepG2 cells - 8 hour (AID 1224890). Also: nearly all actives have a fitted effect of over 45% in size. In outline: as §3
Test [18] is described as follows: qHTS assay to identify small molecule antagonists of the estrogen receptor alpha (ER-alpha) signaling pathway using the BG1 cell line in the presence of 0.1 nM 17-beta-estradiol - cell viability counter screen (AID 1259241). Also: nearly all actives have a fitted effect of over 40% in size. The method in brief:
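In this screen, hormone-deprived VM7Luc4E2 cells were seeded at 4,000 per well, dosed with compound and 0.1 nM estradiol final, and incubated 22 hr at 37C and 5% CO2; fluorogenic live-cell protease signal reported viability.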

Test [19] is described as follows: qHTS assay to identify small molecule antagonists of the androgen receptor (AR) signaling pathway using the MDA cell line in the presence of 0.5 nM R1881 - cell viability counter screen (AID 1259242). Also: nearly all actives have a fitted effect of over 45% in size. The method in brief: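 Fluorescence from CellTiter-Fluor, which reports protease activity of live cells, was read 30 min after reagent addition to MDA-kb2 cells that had been incubated 16 hr with compound and 0.5 nM R1881.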
% is scaled to controls: 0 for no effect and ±100 for the full control effect.

Regarding `O=[N+]([O-])c1ccc([As](=O)(O)O)cc1`, the max response in test [1] is 0.69% (inactive) and 11.7% (inactive). Besides, the Potency entry in test [2], in test [3], in test [5], in test [6], in test [8] and in [9] was “inactive” throughout. The Potency entry in test [10], in test [11], in test [13], in test [15], in test [17] and in [18] was “inactive” in each case. In addition, the outcome in test [4], in [7], in test [12], in test [14], in test [16] and in [19] was inactive.

For the compound `c1ccc(OP(Oc2ccccc2)Oc2ccccc2)cc1`, the max response in test [1] is 4.65% (inactive) and 9.76% (inactive). Further, the Potency result in [2], in test [3], in [5], in [6], in [8] and in test [9] was “inactive” in each case. The Potency entry in test [10], in test [11], in test [13], in [15], in [17] and in [18] was “inactive” throughout. In addition, the compound was classed as inactive in test [4], in test [7], in test [12], in test [14], in test [16] and in test [19].

Turning to `CC1C=[C-]C=C1.[C-]#[O+].[C-]#[O+].[C-]#[O+].[Mn]`, in test [1], the max response was 5.97% (inactive) and 3.98% (inactive). Besides, the Potency entry in [2], in test [3], in [5], in test [6], in [8] and in test [9] was “inactive” throughout. Also, the Potency result in test [10], in [11], in test [13], in test [15], in [17] and in test [18] was “inactive” throughout. Besides, the call in test [4], in [7], in test [12], in test [14], in test [16] and in [19] was inactive.

As for `CCOC(=O)c1ccccc1C(=O)OCC`, in test [1], the max response was 0.767% (inactive) and 3.18% (inactive). Also, the Potency entry in test [2], in test [3], in test [5], in test [6], in test [8] and in test [9] was “inactive” each time. Also, the Potency result in test [10], in test [11], in test [13], in test [15], in test [17] and in test [18] was “inactive” each time. The call in test [4], in test [7], in test [12], in test [14], in test [16] and in test [19] was inactive.

`Cc1cc(Cl)ccc1O`: in [1], the max response is 4.2% (inactive) and 2.39% (inactive). The Potency result in test [2], in test [3], in test [5], in test [6], in test [8] and in test [9] was “inactive” each time. For the same compound, the Potency entry in test [10], in test [11], in [13], in test [15], in [17] and in test [18] was “inactive” throughout. Further, the compound was called inactive in test [4], in test [7], in [12], in [14], in test [16] and in [19].

Consider `CCOP(=S)(OCC)Oc1cnc2ccccc2n1`, for which the max response in test [1] is 0.949% (inactive). The Potency result in test [2], in test [3], in test [5], in test [6], in [8] and in test [9] was “inactive” throughout. For the same compound, the Potency result in test [10], in [11], in [13], in [15], in [17] and in test [18] was “inactive” throughout. For the same compound, the call in [4], in [7], in test [12], in [14], in test [16] and in [19] was inactive.

With `c1ccc2c(c1)Oc1ccccc1O2`, the max response in [1] is 4.43% (inactive) and 0.097% (inactive). Further, the Potency result in test [2], in test [3], in test [5], in [8], in [9] and in test [10] was “inactive” throughout. Also, the Potency entry in [11], in test [13], in test [15], in test [17] and in test [18] was “inactive” in each case. Further, the outcome in [4], in [7], in test [12], in test [14], in [16] and in [19] was inactive. In test [6], the Potency is 30.5 µM (active) and inactive.

As to `Nc1ccc(Br)cc1`, the max response in test [1] was -1.58% (inactive) and -21.4% (inactive). For the same compound, the Potency result in test [2], in [3], in [5], in test [6], in [8] and in test [9] was “inactive” in each case. Moreover, the Potency result in test [10], in test [11], in test [13], in test [15], in test [17] and in test [18] was “inactive” in each case. The result in test [4], in test [7], in test [12], in test [14], in test [16] and in test [19] was inactive.

With `O=C1CCCN1`, in test [1], the max response was 1.24% (inactive) and -5.73% (inactive). Further, the Potency result in test [2], in [3], in test [5], in test [6], in test [8] and in [9] was “inactive” in each case. The Potency result in [10], in test [11], in [13], in [15], in [17] and in test [18] was “inactive” throughout. Moreover, the compound was called inactive in test [4], in test [7], in [12], in test [14], in test [16] and in test [19].

For the compound `NCCc1ccc(O)cc1`, the max response in [1] was -18.4% (inactive) and 1.96% (inactive). The Potency entry in [2], in [3], in [5], in test [6], in test [8] and in [9] was “inactive” in each case. Also, the Potency entry in [10], in test [11], in [13], in [15], in [17] and in test [18] was “inactive” each time. In addition, the compound was called inactive in test [4], in [7], in test [12], in [14], in [16] and in [19].

`O=Cc1cccc(Oc2ccccc2)c1`: in [1], the max response was -18.5% (inactive) and 0.95% (inactive). Moreover, the Potency entry in [2], in [3], in [5], in test [6], in [8] and in test [9] was “inactive” in each case. In addition, the Potency entry in test [10], in test [11], in [13], in [15], in [17] and in test [18] was “inactive” each time. Also, the result in [4], in test [7], in [12], in test [14], in test [16] and in test [19] was inactive.

In the case of `CC(NC(C)(C)C)C(=O)c1cccc(Cl)c1` (stereo not drawn), in test [1], the max response is 6.38% (inactive) and -11.6% (inactive). The Potency entry in test [2], in [3], in test [5], in [6], in [8] and in test [9] was “inactive” each time. In addition, the Potency result in [10], in test [11], in test [13], in test [15], in test [17] and in test [18] was “inactive” in each case. The call in [4], in test [7], in [12], in test [14], in [16] and in test [19] was inactive.
